Compound activity from PubChem.
Shiga toxin inh: blocks Shiga toxin action in Vero cells; Vero cells, Shiga toxin protein synthesis inhibition reporter; inhibition, % at 38.7 µM; 290,000 compounds, 9.2% hits; AID 2315; in the data active means inhibition mostly above about 28%, no sharp cut-off; inactive means mostly below about 43%; further: 0% is about no effect
Lassa entry inh: Lassa virus entry inhibition; Potency, µM (top dose mostly 37.9 µM), inactives show at the top dose activity change, negative = inhibition, most hits filed as inhibitors; 300,000 compounds, 1.2% hits; Lassa virus pseudotype entry inhibition, cell reporter; calls by dose curve; tested in HEK293 cells; further: potency means the concentration at half of the fitted maximal effect; on the % scale 0 is the no-effect control and ±100 the full control effect; nearly all actives have a fitted effect of over 50% in size
Cycloheximide cs: affects cycloheximide protein synthesis inhibition readout, counter-screen | cell reporter, cycloheximide protein synthesis inhibition counterscreen | 300,000 compounds, 12% hits | max response, %; in the data active means max response mostly above about 13%, no sharp cut-off; inactive means mostly below about 14%; further: read at 38.3 µM for the half of the compounds with a filed dose; 0% is about no effect
MARV entry inh: inhibitors of Marburg virus binding or cell entry; Potency, µM (series often up to 37.8 µM), inactives show at the top dose activity change, negative = inhibition, hits mostly inhibitors; Marburg virus pseudotyped entry inhibition, cell reporter; 300,000 compounds, 1.8% hits; calls by dose curve; tested in HEK293 cells; further: potency means the concentration at half of the fitted maximal effect; on the % scale 0 is the no-effect control and ±100 the full control effect
AMA1 RON2 block: disrupts binding of P. falciparum AMA1 to RON2; AlphaScreen AMA1-biotinylated RON2 peptide binding; AID 720542; 360,000 compounds, 0.2% hits; Potency, µM (top dose mostly 58.2 µM), for inactives: at the top dose activity change, negative = inhibition, most hits filed as inhibitors; active means well fitted inhibition curve with a large enough effect; inconclusive means small, poorly fitted or top-dose-only effect; inactive means no such curve, though single readings can be large or run the other way;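 further: potency means the concentration at half of the fitted maximal effect; 0% = vehicle wells and -100% = peptide control; nearly all actives have a fitted effect of over 45% in size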
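AMA1 (3D7) with his tag at 25 nM final met compounds first, then biotinylated RON2 peptide at 25 nM; detection used donor plus acceptor beads, 10 µg/mL apiece, read by AlphaScreen after 30 min at room temperature.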
* hit, by the source's call; ? = inconclusive; . = no result given; + = active, no number; [ ] = remark or other dose. Only a selection was taken, and hits are over-represented in it overall.

SMILES	Shiga toxin inh	Lassa entry inh	Cycloheximide cs	MARV entry inh	AMA1 RON2 block
C=CCN(C(=O)Cc1cccs1)c1nc(-c2ccc(S(C)(=O)=O)cc2)cs1	73*	?	21*	?	2%
COc1ccc(C(=O)NC(=C(Cl)Cl)S(=O)(=O)c2ccc(C)cc2)cc1	39	.	22*	.	-13%
Cc1ccccc1NC(=O)c1cc2ccccn2n1	67*	.	52*	.	6%
Nc1nonc1-n1nnc(C(=O)N/N=C/c2ccc(OCc3ccccc3F)cc2)c1CNc1ccccc1	18	.	17*	.	16%
Cc1nn(-c2ccccc2Cl)c(Cl)c1/C=N/Nc1nc2ccccc2s1	170*	1.1µM*	104*	0.033µM*	3%
Cc1ccc(OCc2cc(C(=O)NC(C)Cc3cnccn3)no2)cc1C (stereo not given)	8	1%	13	-8%	-1%
CCN(CC)S(=O)(=O)c1cccc(-c2nnc(SCc3nc4ccccc4s3)o2)c1	82	?	23*	?	7%
Cc1ccc(S(=O)(=O)N(C)C)cc1NC(=O)COC(=O)/C=C/c1ccc2c(c1)OCO2	40	-12%[46.1 µM]	17*	?	-4%
CC(C)=C1SC(N2CCN(Cc3ccccc3)CC2)=NC1=O	73	?	23*	?	3%
CC(=O)c1c(C)[nH]c(C(=O)Nc2ccc(F)c(F)c2F)c1C	71*	13%	6	?	-23%
COc1ccc(-n2cc(-c3ccccc3)c3c(N4CCCC(C)C4)ncnc32)cc1 (stereo not given)	.	18%[46.1 µM]	.	.	.
CCN1C(=O)[C@H]2[C@@H](c3ccc(-c4ccc(OC)cc4)cc3)N[C@@](C)(C(=O)OC)[C@H]2C1=O	.	.	.	.	-1%
NC(=O)c1nsc(C(=O)N(Cc2ccc(F)cc2)C(C(=O)NCC2CCCO2)c2ccc(F)cc2)c1N (stereo not given)	-14	-8%	-7	11µM*	-11%
COc1ccc(-c2cc(C(=O)Nc3cc(C)nn3-c3ccccc3)no2)cc1	72*	1%	40*	12%	-11%
O=C(CCSc1nnc(-c2ccccc2)o1)N1CCOCC1	34	5%	14	?	14%
C=CCn1nnnc1SCC(=O)Nc1ccc(OC)cc1	20	.	24*	.	-9%
CCc1nc(C)c(C(=O)N2CCCC(C(=O)Nc3cccc(-c4cccc(C)c4)c3)C2)o1 (stereo not given)	87*	?	54*	?	0%
Cc1cccc(NS(=O)(=O)c2ccc(C(=O)N3CCC3)cc2)c1C	.	-19%	.	-5%[46.1 µM]	0%
Cc1nc2sccn2c(=O)c1S(=O)(=O)Nc1ccc(N2CCN(S(C)(=O)=O)CC2)cc1	-16	-30%[46.1 µM]	-9	?	-15%
Cc1ccc(-c2nn3cnnc3c3ccccc23)cc1	-14	-8%[46.1 µM]	7	6%[46.1 µM]	9%
CN(C)c1cccc(C(=O)NCC(c2ccco2)N(C)C)c1 (stereo not given)	75*	10%[46.1 µM]	37*	?	15%
CCS(=O)(=O)n1nc(-c2ccc(Cl)cc2)nc1SC	87*	14%	62*	-3%	4%
O=C(NCC(=O)N1CCOCC1)c1ccccc1	55*	?	15*	?	3%
O=C(CSc1nc2ccccc2c(=O)n1-c1ccccc1)N1CCc2ccccc2C1	-13	10µM*	-1	?	4%
COC(=O)c1ccc(C(=O)N2CCCC(CNC(=O)c3ccc(F)cc3)C2)cc1 (stereo not given)	-4	.	3	.	-3%
SMILES	Shiga toxin inh	Lassa entry inh	Cycloheximide cs	MARV entry inh	AMA1 RON2 block
Cc1cccc(NS(=O)(=O)c2ccc3c(c2)NC(=O)CO3)c1C	0	.	12	.	3%
CSc1nc(/C=C2\C=Nc3ccccc32)c(O)n1C	117*	9%	17*	?	5%
Cc1cc(=O)[nH]c(SCC(=O)c2ccc(F)c(C)c2)n1	26	?	14*	?	1%
Cc1cc(C)n(CC(=O)O)c(=O)c1[N+](=O)[O-]	16	6%	4	-3%	10%
O=C(Nc1ccccc1)C1=C[C@H](C2CC2)C[C@H](OCCCCO)O1	104*	.	28*	.	2%
CCN1CCN(C(=O)CN(CC)S(=O)(=O)c2ccc3ccccc3c2)CC1	-16	.	-3	.	-1%
COc1nc(C)nc2c1sc1nc3c(cc12)COC(C)(C)C3	58	-17%	34*	?	-8%
CC(=O)Nc1ccc(SCc2c(C)noc2C)cc1	-5	.	-3	.	0%
CC(C(=O)NCCCc1ccccc1)n1cccc1C(=O)c1ccccc1 (stereo not given)	7	.	8	.	-5%
CCOC(=O)NC(=O)COC(=O)Cc1cc(OC)c(OC)c(OC)c1	-5	3%	-6	4%	10%
Cc1cc(C=C(C#N)C#N)c(C)n1-c1ccccc1	108*	16%	22*	16%	4%
Cc1cc2c(cc1S(=O)(=O)Nc1ccc(C(C)C)cc1)OCCN2C	.	6%[46.1 µM]	.	.	.
CCOC(=O)c1ccccc1NC(=O)CSc1nc(N)cc(=O)[nH]1	-7	2%	-1	27%[46.1 µM]	7%
COc1ccc(-c2noc(CSc3nnc(CCc4ccccc4)n3-c3ccccc3)n2)cc1OC	-4	4.1µM*	0	-1%	-11%
CCOc1ccc(NC(=O)NCc2cccnc2)cc1	18	-12%	-3	21%	4%
CC/C(=N\NC(=S)Nc1cccc(C)c1)c1ccccc1	30	?	17	-20%[46.1 µM]	84%
Cc1ccccc1S(=O)(=O)N1CCN(c2ccc3c(c2)C2CC3CCN2C(=O)OCc2ccccc2)CC1 (stereo not given)	.	.	.	.	-21%
Cc1c(Cl)cccc1Nc1nc(N)nc(CSC(=S)N2CCOCC2)n1	76	?	39*	6%[46.1 µM]	-6%
Cc1ccc(/C(O)=C2/C(=O)C(=O)N(CCN3CCOCC3)C2c2ccccn2)cc1 (stereo not given)	105*	0%	34*	-1%	27%
C[n+]1ccc(/C=C/c2ccccc2O)c2ccccc21	-6	-3%	-2	3%[46.1 µM]	-5%
CCOc1ccc(C(=O)Nc2cccc(NC(=O)c3cccs3)c2)cc1[N+](=O)[O-]	-3	-23%	8	-35%	-5%
COc1ccc(-c2nc(Cn3c(SCc4ccc(C)cc4)nc4ccncc43)c(C)o2)cc1OC	101*	.	48*	.	-5%
CCC(=O)Nc1nnc(SCC(=O)c2ccc3c(c2)Cc2ccccc2-3)s1	-7	6.5µM*	-2	?	6%
CCN(CC)c1ccc(/C=C(/C#N)C(=O)NCc2ccccc2)o1	102*	-17%	50*	21%	-12%
CC(=O)c1sc(NC(=O)c2ccc(C(C)(C)C)cc2)nc1C	158*	?	67*	?	-11%
SMILES	Shiga toxin inh	Lassa entry inh	Cycloheximide cs	MARV entry inh	AMA1 RON2 block
Cc1[nH]c2ccccc2c1C(=O)CSc1ccccn1	45	24%[46.1 µM]	40*	?	42%
Nc1nnc(SCC(=O)c2ccc3c(c2)NC(=O)CO3)s1	9	11%	6	9%	-3%
CN(c1ccccc1)S(=O)(=O)c1ccc(NC(=O)c2ccc(F)cc2)cc1	.	?	.	18µM*	1%
COc1cccc2c(=O)c(C(=O)NCc3cccs3)c[nH]c12	76*	?	53*	8%	56%
Cc1cc2oc(=O)cc(CN3CCN(C/C=C/c4ccccc4)CC3)c2cc1O	7	.	-3	1%	.
O=C(c1ccc2nc(Cc3cccc(Cl)c3)oc2c1)N1CCC[C@H]1CO	10	.	17	.	11%
O=C(CN1C(=O)COc2ccc(S(=O)(=O)N3CCCC3)cc21)N1CCN(c2ccccc2)CC1	.	2%[46.1 µM]	.	.	.
Cc1ccc(Cn2cc(C(=O)c3ccc4c(c3)OCO4)c(=O)c3cc(C)ccc32)cc1	.	?	.	-29%[46.1 µM]	.
